Measured values reported in the supplement of paper PMC9694430.

Tests used:
Assay in all cases: thermal shift delta Tm vs DMSO control; higher = stronger stabilization (binding)
Details in all cases: 12.5 µM; protein concentration 2 µM
LOC_OS01G01410-cb001 = system: LOC_OS01G01410-cb001
In short: (§1)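 Heating from 25°C to 95°C at 0.05°C/s, fluorescence was recorded for 19.5 μl wells of 2 μM E. coli-expressed, purified rice kinase domain in 100 mM potassium phosphate pH 7.5, 150 mM NaCl, 10% glycerol and 5 × SYPRO Orange with compound in DMSO. Boltzmann fits gave melting temperatures for this differential scanning fluorimetry assay. The shift reported is the mean of three replicates against the DMSO-only protein.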

LOC_OS01G02750-cb003 = system: LOC_OS01G02750-cb003
In short: as §1

LOC_OS01G10900-cb004 = system: LOC_OS01G10900-cb004
In short: as §1

LOC_OS01G13800-cb001 = system: LOC_OS01G13800-cb001
In short: as §1

LOC_OS01G14860-cb001 = system: LOC_OS01G14860-cb001
In short: as §1

LOC_OS01G21960-cb002 = system: LOC_OS01G21960-cb002
In short: as §1

LOC_OS01G39600-cb002 = system: LOC_OS01G39600-cb002
In short: as §1

LOC_OS01G48390-cb002 = system: LOC_OS01G48390-cb002
In short: as §1

LOC_OS01G51400-cb002 = system: LOC_OS01G51400-cb002
In short: as §1

LOC_OS01G52050-cb004 = system: T1, LOC_OS01G52050-cb004
T1 sequence (whole entry): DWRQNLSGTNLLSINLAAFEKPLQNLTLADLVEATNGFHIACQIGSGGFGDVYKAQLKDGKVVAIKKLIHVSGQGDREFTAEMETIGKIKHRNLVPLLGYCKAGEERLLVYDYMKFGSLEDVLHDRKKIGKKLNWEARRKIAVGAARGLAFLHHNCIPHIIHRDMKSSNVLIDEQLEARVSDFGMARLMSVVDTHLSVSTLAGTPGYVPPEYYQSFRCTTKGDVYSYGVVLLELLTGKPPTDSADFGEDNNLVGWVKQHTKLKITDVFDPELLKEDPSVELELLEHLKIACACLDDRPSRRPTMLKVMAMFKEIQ
In short: as §1

LOC_OS01G57100-cb003 = system: LOC_OS01G57100-cb003
In short: as §1

LOC_OS01G60330-cb001 = system: LOC_OS01G60330-cb001
In short: as §1

LOC_OS01G60700-cb002 = system: LOC_OS01G60700-cb002
In short: as §1

LOC_OS01G63280-cb003 = system: LOC_OS01G63280-cb003
In short: as §1

LOC_OS01G67340-cb003 = system: LOC_OS01G67340-cb003
In short: as §1

LOC_OS01G70970-cb002 = system: LOC_OS01G70970-cb002
In short: as §1

LOC_OS02G07810-cb001 = system: LOC_OS02G07810-cb001
In short: as §1

LOC_OS02G08530-cb003 = system: LOC_OS02G08530-cb003
In short: as §1

LOC_OS02G14120-cb001 = system: LOC_OS02G14120-cb001
In short: as §1

LOC_OS02G17970-cb001 = system: LOC_OS02G17970-cb001
In short: as §1
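Further: purified Escherichia coli-expressed rice kinase domain construct.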

## COc1ccc(Oc2cc(NCCC(F)(F)F)c3ncc(-c4ccc(C(=O)NC5CC5)c(C)c4)n3n2)c(F)c1F
LOC_OS01G01410-cb001
  thermal shift delta Tm: 0.28 °C
LOC_OS01G02750-cb003
  thermal shift delta Tm: 1.7 °C
LOC_OS01G10900-cb004
  thermal shift delta Tm: -0.65 °C
LOC_OS01G13800-cb001
  thermal shift delta Tm: 0.15 °C
LOC_OS01G14860-cb001
  thermal shift delta Tm: 0.68 °C
LOC_OS01G21960-cb002
  thermal shift delta Tm: -0.46 °C
LOC_OS01G39600-cb002
  thermal shift delta Tm: 1.84 °C
LOC_OS01G48390-cb002
  thermal shift delta Tm: 0.14 °C
LOC_OS01G51400-cb002
  thermal shift delta Tm: 0.75 °C
LOC_OS01G52050-cb004
  thermal shift delta Tm: 1.81 °C
LOC_OS01G57100-cb003
  thermal shift delta Tm: -1.23 °C
LOC_OS01G60330-cb001
  thermal shift delta Tm: 1.27 °C
LOC_OS01G60700-cb002
  thermal shift delta Tm: -0.2 °C
LOC_OS01G63280-cb003
  thermal shift delta Tm: 0.82 °C
LOC_OS01G67340-cb003
  thermal shift delta Tm: 1 °C
LOC_OS01G70970-cb002
  thermal shift delta Tm: 0.18 °C
LOC_OS02G07810-cb001
  thermal shift delta Tm: 1.17 °C
LOC_OS02G08530-cb003
  thermal shift delta Tm: 0.66 °C
LOC_OS02G14120-cb001
  thermal shift delta Tm: -0.01 °C
LOC_OS02G17970-cb001
  thermal shift delta Tm: 1.28 °C

## Nc1[nH]nc2nnc(-c3c(-c4ccccc4)nn4ccccc34)cc12
LOC_OS01G01410-cb001
  thermal shift delta Tm: 0.52 °C
LOC_OS01G02750-cb003
  thermal shift delta Tm: 0.34 °C
LOC_OS01G10900-cb004
  thermal shift delta Tm: 0.36 °C
LOC_OS01G13800-cb001
  thermal shift delta Tm: 0.24 °C
LOC_OS01G14860-cb001
  thermal shift delta Tm: 1.87 °C
LOC_OS01G21960-cb002
  thermal shift delta Tm: 0.45 °C
LOC_OS01G39600-cb002
  thermal shift delta Tm: -0.05 °C
LOC_OS01G48390-cb002
  thermal shift delta Tm: 0.56 °C
LOC_OS01G51400-cb002
  thermal shift delta Tm: 0.19 °C
LOC_OS01G52050-cb004
  thermal shift delta Tm: 0.56 °C
LOC_OS01G57100-cb003
  thermal shift delta Tm: 1.13 °C
LOC_OS01G60330-cb001
  thermal shift delta Tm: 1.24 °C
LOC_OS01G60700-cb002
  thermal shift delta Tm: 0.92 °C
LOC_OS01G63280-cb003
  thermal shift delta Tm: 0.4 °C
LOC_OS01G67340-cb003
  thermal shift delta Tm: 0.72 °C
LOC_OS01G70970-cb002
  thermal shift delta Tm: 0.68 °C
LOC_OS02G07810-cb001
  thermal shift delta Tm: -0.25 °C
LOC_OS02G08530-cb003
  thermal shift delta Tm: 2.11 °C
LOC_OS02G14120-cb001
  thermal shift delta Tm: 0.36 °C
LOC_OS02G17970-cb001
  thermal shift delta Tm: 0.87 °C

## O=C(c1ccc(Nc2nccc(-c3cc4ccccc4s3)n2)cc1)N1CCC(N2CCCC2)CC1 [IKK-16 (IKK Inhibitor VII)]
LOC_OS01G01410-cb001
  thermal shift delta Tm: 2.52 °C
LOC_OS01G02750-cb003
  thermal shift delta Tm: 2.69 °C
LOC_OS01G10900-cb004
  thermal shift delta Tm: 4.53 °C
LOC_OS01G13800-cb001
  thermal shift delta Tm: -0.34 °C
LOC_OS01G14860-cb001
  thermal shift delta Tm: 5.72 °C
LOC_OS01G21960-cb002
  thermal shift delta Tm: 2.79 °C
LOC_OS01G39600-cb002
  thermal shift delta Tm: 8.28 °C
LOC_OS01G48390-cb002
  thermal shift delta Tm: 1.72 °C
LOC_OS01G51400-cb002
  thermal shift delta Tm: -0.14 °C
LOC_OS01G52050-cb004
  thermal shift delta Tm: 4.5 °C
LOC_OS01G57100-cb003
  thermal shift delta Tm: 0.94 °C
LOC_OS01G60330-cb001
  thermal shift delta Tm: 12.6 °C
LOC_OS01G60700-cb002
  thermal shift delta Tm: 0.43 °C
LOC_OS01G63280-cb003
  thermal shift delta Tm: 2.16 °C
LOC_OS01G67340-cb003
  thermal shift delta Tm: 3.52 °C
LOC_OS01G70970-cb002
  thermal shift delta Tm: 2.66 °C
LOC_OS02G07810-cb001
  thermal shift delta Tm: 0 °C
LOC_OS02G08530-cb003
  thermal shift delta Tm: 2.32 °C
LOC_OS02G14120-cb001
  thermal shift delta Tm: 11.1 °C
LOC_OS02G17970-cb001
  thermal shift delta Tm: 0.35 °C

## O=C(Nc1c[nH]nc1-c1nc2ccc(CN3CCOCC3)cc2[nH]1)NC1CC1
LOC_OS01G01410-cb001
  thermal shift delta Tm: 5.91 °C
LOC_OS01G02750-cb003
  thermal shift delta Tm: 3.78 °C
LOC_OS01G10900-cb004
  thermal shift delta Tm: 2.15 °C
LOC_OS01G13800-cb001
  thermal shift delta Tm: -0.38 °C
LOC_OS01G14860-cb001
  thermal shift delta Tm: 8.12 °C
LOC_OS01G21960-cb002
  thermal shift delta Tm: 3.45 °C
LOC_OS01G39600-cb002
  thermal shift delta Tm: 6.02 °C
LOC_OS01G48390-cb002
  thermal shift delta Tm: 2.89 °C
LOC_OS01G51400-cb002
  thermal shift delta Tm: 0.42 °C
LOC_OS01G52050-cb004
  thermal shift delta Tm: 7.67 °C
LOC_OS01G57100-cb003
  thermal shift delta Tm: 0.91 °C
LOC_OS01G60330-cb001
  thermal shift delta Tm: 11.9 °C
LOC_OS01G60700-cb002
  thermal shift delta Tm: 1.09 °C
LOC_OS01G63280-cb003
  thermal shift delta Tm: 5.34 °C
LOC_OS01G67340-cb003
  thermal shift delta Tm: 1.94 °C
LOC_OS01G70970-cb002
  thermal shift delta Tm: 7.9 °C
LOC_OS02G07810-cb001
  thermal shift delta Tm: 0.64 °C
LOC_OS02G08530-cb003
  thermal shift delta Tm: 3.3 °C
LOC_OS02G14120-cb001
  thermal shift delta Tm: 11.9 °C
LOC_OS02G17970-cb001
  thermal shift delta Tm: 0.14 °C

## CN(C)Cc1cccc(N=C(c2ccccc2)c2c(O)[nH]c3cc(C(=O)N(C)C)ccc23)c1
LOC_OS01G01410-cb001
  thermal shift delta Tm: -0.17 °C
LOC_OS01G02750-cb003
  thermal shift delta Tm: 0.75 °C
LOC_OS01G10900-cb004
  thermal shift delta Tm: 0.14 °C
LOC_OS01G13800-cb001
  thermal shift delta Tm: 0.49 °C
LOC_OS01G14860-cb001
  thermal shift delta Tm: 0.13 °C
LOC_OS01G21960-cb002
  thermal shift delta Tm: 0.52 °C
LOC_OS01G39600-cb002
  thermal shift delta Tm: 1.05 °C
LOC_OS01G48390-cb002
  thermal shift delta Tm: 1.46 °C
LOC_OS01G51400-cb002
  thermal shift delta Tm: 0.16 °C
LOC_OS01G52050-cb004
  thermal shift delta Tm: 0.77 °C
LOC_OS01G57100-cb003
  thermal shift delta Tm: 0.86 °C
LOC_OS01G60330-cb001
  thermal shift delta Tm: 0.56 °C
LOC_OS01G60700-cb002
  thermal shift delta Tm: 0.46 °C
LOC_OS01G63280-cb003
  thermal shift delta Tm: 0.74 °C
LOC_OS01G67340-cb003
  thermal shift delta Tm: 0.8 °C
LOC_OS01G70970-cb002
  thermal shift delta Tm: 0.24 °C
LOC_OS02G07810-cb001
  thermal shift delta Tm: 1.05 °C
LOC_OS02G08530-cb003
  thermal shift delta Tm: 0.71 °C
LOC_OS02G14120-cb001
  thermal shift delta Tm: 1.17 °C
LOC_OS02G17970-cb001
  thermal shift delta Tm: 1.25 °C

## CCCCNc1ncc2c(-c3ccc(CN4CCN(C)CC4)cc3)cn([C@H]3CC[C@H](O)CC3)c2n1
LOC_OS01G01410-cb001
  thermal shift delta Tm: 5.57 °C
LOC_OS01G02750-cb003
  thermal shift delta Tm: 6.91 °C
LOC_OS01G10900-cb004
  thermal shift delta Tm: 0.53 °C
LOC_OS01G13800-cb001
  thermal shift delta Tm: -0.91 °C
LOC_OS01G14860-cb001
  thermal shift delta Tm: 2.44 °C
LOC_OS01G21960-cb002
  thermal shift delta Tm: 2.55 °C
LOC_OS01G39600-cb002
  thermal shift delta Tm: 7.19 °C
LOC_OS01G48390-cb002
  thermal shift delta Tm: 3.3 °C
LOC_OS01G51400-cb002
  thermal shift delta Tm: 0.81 °C
LOC_OS01G52050-cb004
  thermal shift delta Tm: 9.81 °C
LOC_OS01G57100-cb003
  thermal shift delta Tm: 3.5 °C
LOC_OS01G60330-cb001
  thermal shift delta Tm: 14.9 °C
LOC_OS01G60700-cb002
  thermal shift delta Tm: 0.56 °C
LOC_OS01G63280-cb003
  thermal shift delta Tm: 0.95 °C
LOC_OS01G67340-cb003
  thermal shift delta Tm: 10.1 °C
LOC_OS01G70970-cb002
  thermal shift delta Tm: 8.18 °C
LOC_OS02G07810-cb001
  thermal shift delta Tm: -0.25 °C
LOC_OS02G08530-cb003
  thermal shift delta Tm: 5.26 °C
LOC_OS02G14120-cb001
  thermal shift delta Tm: 12.2 °C
LOC_OS02G17970-cb001
  thermal shift delta Tm: -0.42 °C
